The list is not random: actives were taken first. Their share in the collection is about 7.8%.
HCV inhibitor: qHTS Assay for Inhibitors of Hepatitis C Virus (HCV) | Huh7.5.1 HCVcc-Cre infection, luciferase reporter, 44 h | Potency, µM (series often up to 41.8 µM), without a hit: at the top dose activity change, negative = inhibition, usual class: inhibitors | 340,000 compounds, 3.4% hits | AID 651820, 2012; active means well fitted inhibition curve with a large enough effect; inconclusive means small, poorly fitted or top-dose-only effect, or another doubt; inactive means no such curve, though single readings can be large or run the other way; further: potency means the concentration at half of the fitted maximal effect
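Antiviral activity was scored by luciferase reporter output from cells infected with HCVcc-Cre (~0.5 moi) in presence of compound, 44 h infection period, cells seeded 1,000/well 4 h prior.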
HCMV inh: qHTS Assay for inhibitors of the human cytomegalovirus (HCMV); AID 1259415, 2018; HFF cells, HCMV-luciferase reporter, 72 h; hits give low values; activity change, negative = inhibition, % at 57.5 µM; 410,000 compounds, 4.5% hits; in the data active means activity change below about -60%; inconclusive means no clear call, values can overlap the other calls; inactive means above about -39%
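Cell-based, HFFs, 1000 cells/well, 16 h 37C; cpds in DMSO + HCMV-luc, MOI 1 PFU/cell; 72 h 37C; OneGlo luminescence after 5 min RT; norm. to buffer vs Salinomycin 10uM.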
VACV Venus inh: qHTS for Stage-Specific Inhibitors of Vaccinia Orthopoxvirus: Venus Reporter Primary qHTS; Vaccinia virus Venus reporter expression, fluorescence; Potency, µM (titrated, usually from 36.5 µM), without a hit: at the highest dose activity change, negative = inhibition, hits mostly inhibitors; 330,000 compounds, 0.46% hits; AID 720580, 2013; calls by dose curve; tested in A549 cells; further: potency means the concentration at half of the fitted maximal effect; nearly all actives have a fitted effect of over 30% in size
VACV mCherry inh: qHTS for Stage-Specific Inhibitors of Vaccinia Orthopoxvirus: mCherry Reporter Primary qHTS; Vaccinia virus mCherry reporter infection, fluorescence; 310,000 compounds, 0.63% hits; AID 720579, 2013; Potency, µM (highest dose often 36.5 µM), for inactives: at the highest dose activity change, negative = inhibition, most hits filed as inhibitors; calls by dose curve; tested in A549 cells; further: potency means the concentration at half of the fitted maximal effect; nearly all actives have a fitted effect of over 35% in size
Lassa entry inh: qHTS for Inhibitors of binding or entry into cells for Lassa Virus; Lassa virus pseudotype entry inhibition, cell reporter; Potency, µM (highest dose often 37.9 µM), without a hit: at the top dose activity change, negative = inhibition, usual class: inhibitors; 300,000 compounds, 1.2% hits; AID 540256, 2011; calls by dose curve; tested in HEK293 cells; further: potency means the concentration at half of the fitted maximal effect; nearly all actives have a fitted effect of over 50% in size
MARV entry inh: qHTS for inhibitors of binding or entry into cells for Marburg Virus | Marburg virus pseudotyped entry inhibition, cell reporter | Potency, µM (doses to about 37.8 µM), for inactives: top-dose activity change, negative = inhibition, actives largely listed as inhibitors | 300,000 compounds, 1.8% hits; calls by dose curve; tested in HEK293 cells; further: potency means the concentration at half of the fitted maximal effect
* = called active by the depositor; i = inactive; ? = inconclusive; . = no result given; ! = a repeat was not active; [ ] = another dose, or the depositor's remark. On the % scale 0 is the no-effect control and ±100 the full control effect.

SMILES | HCV inhibitor | HCMV inh | VACV Venus inh | VACV mCherry inh | Lassa entry inh | MARV entry inh
COC(=O)C1=C(c2c(C)noc2C)C[C@@H]2CC[C@H]1N2C(=O)NC1CCCCC1 | 2% | 2 | -3% | i | . | .
COc1cc(/C=N/NC(=O)c2sc(N)c(C#N)c2C)cc(Br)c1O | ? | -67* | -11% | ? | ? | ?
O=S(=O)(NC1CCCC1)OCC(Cl)(Cl)Cl | 0.32µM* | -63* | -20% | -1% | . | .
CC1CCC(NC(=O)CCc2cn(Cc3ccccc3Cl)c3ccccc23)CC1 (configuration not stated) | . | -14 | -25% | -19% | ? | .
COC(=O)[C@H]1[C@H](CCc2ccccc2)NC(=O)N(Cc2ccccc2)[C@H]1C | . | . | . | . | ? | -15%[14.2 µM]
CCC(C)CN1C(=O)NC(c2ccccc2)C(C(=O)OC)=C1C (configuration not stated) | . | . | . | . | ? | -20%[14.2 µM]
O=C(N/N=C/c1cc(Cl)ccc1O)c1cccnc1 | 5µM* | ? | ? | ? | ? | ?
Cc1ccc(NC(=O)C2CCN(S(=O)(=O)c3c(C)noc3C)CC2)c(C)c1 | . | 7 | -2% | -7% | -12%[46.1 µM] | 21%[46.1 µM]
Cc1cc(C)nc(SCC(=O)Nc2ccnc3ccccc23)n1 | 1.8µM* | -89* | -10% | ? | ? | ?
CCCCCCn1c(=O)n2n(c1=O)[C@@H]1CN(S(=O)(=O)c3ccc(C)cc3)C[C@]1(O)[C@@H](OC(=O)NCc1ccccc1F)C2 | . | 13 | ? | -20% | . | .
CN1CCN(C2Cc3ccccc3Sc3cc(C(F)(F)F)ccc32)CC1 (configuration not stated) | 11µM* | -109* | -27% | ? | ? | ?
CCc1ccc(NC(=O)CN(c2ccc(C)cc2)S(=O)(=O)c2cccs2)cc1 | . | -20 | 3% | -3% | -16%[46.1 µM] | 5%[46.1 µM]
CCOC(=O)c1cnc(SCc2nc(N)nc(Nc3ccc(C)cc3)n2)nc1N | -11% | -88* | ? | ? | ? | -26%
Cc1cc(F)ccc1-n1nnc(C(N)=O)c1C | . | 8 | 1% | -2% | 1%[46.1 µM] | 7%[46.1 µM]
Cc1cc(C)c(OCC(=O)Nc2cccc(NC(=O)c3ccco3)c2)c(Br)c1 | ? | -76* | -25% | ? | -12% | ?
CCOCC(=O)Nc1ccc(-c2cn3c(C)csc3n2)cc1 | . | ? | -5% | -9% | 3%[46.1 µM] | .
CCCN(CCC)CCCNC(=O)c1cc2c(=O)oc3ccc(C)cc3c2s1 | . | 9 | -7% | 8% | ? | -19%[46.1 µM]
Cc1nnn(C23C[C@@H]4C[C@@H](CC(C(=O)N5CCN(c6ccccc6)CC5)(C4)C2)C3)n1 | ? | -87* | . | . | . | .
COc1ccc(C(=O)Oc2c(Sc3ccc(C)cc3)c(C)nn2C(C)(C)C)c(OC)c1 | . | -5 | ? | ? | ? | ?
COc1ccccc1NC(=S)N(CCN1CCOCC1)Cc1ccccc1F | 9% | -61* | -13% | -13% | ? | ?
O=C(Nc1ccc(S(=O)(=O)N2CCOCC2)cc1)c1ccc([N+](=O)[O-])s1 | 8.9µM* | 6 | 1% | ? | ? | -6%[46.1 µM]
OC(COC(c1ccc(Cl)cc1)c1ccc(Cl)cc1)CN1CCc2ccccc2C1 (configuration not stated) | 13µM* | -35 | -24% | -23% | ? | ?
COc1cccc(CNC(=O)c2c(OC)cc(=O)n3c2CCN(C(=O)C2CC24CCCC4)CC3)c1 (configuration not stated) | . | . | 4% | -10% | . | .
Cc1ccc(S(=O)(=O)N2C[C@H]3n4c(=O)ccc(=O)n4C[C@H](OC(=O)NCc4ccccc4F)[C@@]3(O)C2)cc1 | . | -102* | ? | ? | . | .
COC(=O)C1=C(c2c(C)noc2C)C[C@@H]2CC[C@H]1N2C(=O)NCc1ccc(C(F)(F)F)cc1 | ? | 19 | -14% | -12% | . | .
COc1cc2cc(c1Cl)N(C)C(=O)CC(OC(=O)C(C)N(C)C(C)=O)C1(C)OC1C(C)C1CC(O)(NC(=O)O1)C(OC)C=CC=C(C)C2 (configuration not stated) | ? | -80* | -34% | ? | ? | -10%
CCOC(=O)c1ccc(NC(=O)Nc2ccc3snnc3c2)cc1 | . | -106* | 0% | -3% | 10%[46.1 µM] | 16%[46.1 µM]

Compound activity (PubChem)
